PubChem BioAssay AID1159580 (chemical genetic matrix, 2015)
Out of some 5,500 compounds screened, about 2,000 (36%) were called active. Another 18% or so got no clear call; they are omitted. Rule as the data show it: active = normalized growth mostly below about 0.91 (no sharp cut-off); inconclusive = no clear call, values can overlap the other calls; inactive = mostly above about 0.92. Some of the results follow.

Assay: chemical genetic growth profiling, strain panel (AID 1159580);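 also: tested at 20 µM; growth read once vehicle control cultures reached saturation at 30 °C; 1 = growth at the plate median or of vehicle wells; lower values mean less growth of the strain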
Details: growth OD

Measured: normalized growth

CC1CC2C3CC(F)C4=CC(=O)C=CC4(C)C3(F)C(O)CC2(C)C1C(=O)COC(=O)C(C)(C)C (stereo not given)
active: S. cerevisiae deletion strains, locus YDL134C, strain PPH21, hits give low values 0.873 | S. cerevisiae deletion strains, locus YIL066C, strain RNR3, hits give low values 0.852 | S. cerevisiae deletion strains, locus YLR342W, strain FKS1 (second series), hits give low values 0.758 | S. cerevisiae deletion strains, locus YOL006C, strain TOP1, hits give low values 0.509 | S. cerevisiae deletion strains, locus YOR061W, strain CKA2, hits give low values 0.878 | S. cerevisiae strains, strain wild type, hits give low values 0.876
inactive: S. cerevisiae deletion strains, locus YBR021W, strain FUR4, hits give low values 0.903 | S. cerevisiae deletion strains, locus YBR229C, strain ROT2, hits give low values 0.997 | S. cerevisiae deletion strains, locus YCL029C, strain bik1, hits give low values 1.05 | S. cerevisiae deletion strains, locus YDL035C, strain GPR1, hits give low values 0.871 | S. cerevisiae deletion strains, locus YDL074C, strain BRE1, hits give low values 0.879 | S. cerevisiae deletion strains, locus YDL101C, strain DUN1, hits give low values 1.01 | S. cerevisiae deletion strains, locus YDL185W, strain tfp1, hits give low values 1.01 | S. cerevisiae deletion strains, locus YDL192W, strain arf1, hits give low values 0.997 | S. cerevisiae deletion strains, locus YDR101C, strain arx1, hits give low values 1.02 | S. cerevisiae deletion strains, locus YDR150W, strain NUM1, hits give low values 0.977 | S. cerevisiae deletion strains, locus YDR162C, strain NBP2, hits give low values 0.867 | S. cerevisiae deletion strains, locus YDR318W, strain mcm21, hits give low values 1.01 | S. cerevisiae deletion strains, locus YDR388W, hits give low values 1.04 | S. cerevisiae deletion strains, locus YDR502C, strain sam2, hits give low values 1.02 | S. cerevisiae deletion strains, locus YEL061C, strain CIN8, hits give low values 0.973 | S. cerevisiae deletion strains, locus YER110C, hits give low values 1.04 | S. cerevisiae deletion strains, locus YER155C, strain BEM2, hits give low values 1.04 | S. cerevisiae deletion strains, locus YER167W, strain BCK2, hits give low values 0.992 | S. cerevisiae deletion strains, locus YGL078C, strain dbp3, hits give low values 1.02 | S. cerevisiae deletion strains, locus YGL086W, strain mad1, hits give low values 0.96 | S. cerevisiae deletion strains, locus YGL248W, strain PDE1, hits give low values 0.927 | S. cerevisiae deletion strains, locus YGR078C, strain PAC10, hits give low values 0.92 | S. cerevisiae deletion strains, locus YGR135W, strain pre9, hits give low values 0.957 | S. cerevisiae deletion strains, locus YGR252W, strain gcn5, hits give low values 0.849 | S. cerevisiae deletion strains, locus YHR030C, strain SLT2, hits give low values 0.989 | S. cerevisiae deletion strains, locus YHR079C, strain IRE1 (second series), hits give low values 1.03 | S. cerevisiae deletion strains, locus YHR094C, strain hxt1, hits give low values 1.04 | S. cerevisiae deletion strains, locus YHR129C, strain ARP1, hits give low values 0.964 | S. cerevisiae deletion strains, locus YHR200W, strain rpn10, hits give low values 1.01 | S. cerevisiae deletion strains, locus YIL073C, strain SPO22, hits give low values 0.954 | S. cerevisiae deletion strains, locus YIL125W, strain kgd1, hits give low values 1.02 | S. cerevisiae deletion strains, locus YIR030C, strain dcg1, hits give low values 1.03 | S. cerevisiae deletion strains, locus YJL095W, strain BCK1, hits give low values 0.989 | S. cerevisiae deletion strains, locus YJL134W, strain LCB3, hits give low values 1.01 | S. cerevisiae deletion strains, locus YJL168C, strain set2, hits give low values 1.01 | S. cerevisiae deletion strains, locus YJL187C, strain SWE1 (second series), hits give low values 0.934 | S. cerevisiae deletion strains, locus YJR043C, strain POL32, hits give low values 0.892 | S. cerevisiae deletion strains, locus YKL009W, strain mrt4, hits give low values 1.03 | S. cerevisiae deletion strains, locus YKL068W, hits give low values 1.02 | S. cerevisiae deletion strains, locus YKL085W, strain MDH1 (second series), hits give low values 1.01 | S. cerevisiae deletion strains, locus YKL085W, strain MDH1, hits give low values 1.01 | S. cerevisiae deletion strains, locus YKR001C, strain vps1, hits give low values 0.987 | S. cerevisiae deletion strains, locus YLR039C, strain RIC1, hits give low values 0.804 | S. cerevisiae deletion strains, locus YLR058C, strain SHM2, hits give low values 0.981 | S. cerevisiae deletion strains, locus YLR102C, strain apc9, hits give low values 1.03 | S. cerevisiae deletion strains, locus YLR262C, strain YPT6, hits give low values 0.872 | S. cerevisiae deletion strains, locus YLR268W, strain sec22, hits give low values 0.985 | S. cerevisiae deletion strains, locus YLR330W, strain CHS5, hits give low values 0.967 | S. cerevisiae deletion strains, locus YLR371W, strain rom2, hits give low values 1.03 | S. cerevisiae deletion strains, locus YLR418C, strain cdc73, hits give low values 0.953 | S. cerevisiae deletion strains, locus YML016C, strain PPZ1, hits give low values 0.951 | S. cerevisiae deletion strains, locus YML032C, strain rad52, hits give low values 1.03 | S. cerevisiae deletion strains, locus YML124C, strain tub3, hits give low values 1.02 | S. cerevisiae deletion strains, locus YMR078C, strain ctf18, hits give low values 1.04 | S. cerevisiae deletion strains, locus YMR223W, strain ubp8, hits give low values 0.965 | S. cerevisiae deletion strains, locus YMR307W, strain GAS1, hits give low values 0.922 | S. cerevisiae deletion strains, locus YNL067W, strain RPL9B, hits give low values 0.989 | S. cerevisiae deletion strains, locus YNL128W, strain TEP1, hits give low values 0.908 | S. cerevisiae deletion strains, locus YNL233W, strain BNI4, hits give low values 0.919 | S. cerevisiae deletion strains, locus YNL250W, strain rad50, hits give low values 1.01 | S. cerevisiae deletion strains, locus YNL271C, strain bni1, hits give low values 1.02 | S. cerevisiae deletion strains, locus YNL298W, strain CLA4, hits give low values 1.01 | S. cerevisiae deletion strains, locus YNL307C, strain MCK1, hits give low values 1.03 | S. cerevisiae deletion strains, locus YNL322C, strain KRE1, hits give low values 0.984 | S. cerevisiae deletion strains, locus YNR052C, strain pop2, hits give low values 1.01 | S. cerevisiae deletion strains, locus YOL012C, strain htz1 1.01 | S. cerevisiae deletion strains, locus YOL147C, strain pex11, hits give low values 1.03 | S. cerevisiae deletion strains, locus YOR069W, strain VPS5, hits give low values 0.991 | S. cerevisiae deletion strains, locus YOR136W, strain idh2, hits give low values 1.02 | S. cerevisiae deletion strains, locus YOR144C, strain elg1, hits give low values 1.03 | S. cerevisiae deletion strains, locus YOR184W, strain ser1, hits give low values 0.974 | S. cerevisiae deletion strains, locus YOR316C, strain cot1, hits give low values 1.03 | S. cerevisiae deletion strains, locus YPL055C, strain LGE1, hits give low values 0.843 | S. cerevisiae deletion strains, locus YPL241C, strain CIN2, hits give low values 0.992 | S. cerevisiae deletion strains, locus YPR119W, strain clb2, hits give low values 1.03 | S. cerevisiae deletion strains, locus YPR141C, strain kar3, hits give low values 1.02 | S. cerevisiae deletion strains, locus YPR163C, strain tif3, hits give low values 1.03 | S. cerevisiae deletion strains, locus YPR167C, strain met16, hits give low values 1.01 | S. cerevisiae deletion strains, strain wtn01, hits give low values 0.983
